In the supplement of paper PMC13380429:

Test system: Vero E6 infected with SARS-CoV-2
Assay: inhibition of SARS-CoV-2 cytopathic effect; higher = more antiviral protection, active = above 15
Conditions: 48 h

Measured: inhibition of SARS-CoV-2 cytopathic effect

CCOc1nc2cccc(C(=O)O)c2n1Cc1ccc(-c2ccccc2-c2noc(=O)[nH]2)cc1 [azilsartan]
inactive: 1 nM 0.19% | 8.33 nM 1.58% | 100 nM 2.59% | 833.33 nM 2.65% | 10000 nM 0.22%

Cc1ccccc1OCC(O)CO (stereo not given) [mephenesin]
inactive: 1 nM -1% | 8.33 nM 0.27% | 100 nM 0.3% | 833.33 nM -0.01% | 10000 nM 1.77%

C[C@@H]1C[C@H]2[C@@H]3C[C@H](F)C4=CC(=O)C=C[C@]4(C)[C@@]3(F)[C@@H](O)C[C@]2(C)[C@@]1(O)C(=O)COC(=O)C(C)(C)C [flumethasone-pivalate]
inactive: 1 nM -0.06% | 8.33 nM -2.13% | 100 nM -1.68% | 833.33 nM -1.81% | 10000 nM 6.04%

O=C1NCCNC1c1cccs1 (stereo not given) [tenilsetam]
inactive: 1 nM 3.34% | 8.33 nM 0.52% | 100 nM -1.98% | 833.33 nM -2.12% | 10000 nM -1.68%

FC(F)(F)c1cccc(C2=CCN(CCc3ccc4ccccc4c3)CC2)c1 [xaliproden]
inactive: 1 nM -0.86% | 8.33 nM -1.4% | 100 nM 1.4% | 833.33 nM 0.49% | 10000 nM 0.49%

CCC(=O)OCC(=O)[C@@]1(OC(=O)CC)[C@@H](C)C[C@H]2[C@@H]3CCC4=CC(=O)C=C[C@]4(C)[C@@]3(F)[C@@H](O)C[C@@]21C
inactive: 1 nM -0.73% | 8.33 nM 0.98% | 100 nM -1.61% | 833.33 nM 0.59% | 10000 nM -0.08%

CCn1c(=O)[nH]c2ccccc21
inactive: 1 nM -3.62% | 8.33 nM -3.46% | 100 nM -3.83% | 833.33 nM -3.63% | 10000 nM -3.51%

c1ccc(CC2=NCCN2)cc1 [tolazoline]
inactive: 1 nM -0.5% | 8.33 nM 0.92% | 100 nM 1.33% | 833.33 nM 2.41% | 10000 nM -0.69%

CC(C)(C)NCC(O)c1cc(O)cc(O)c1 (stereo not given)
inactive: 1 nM -2.09% | 8.33 nM -0.61% | 100 nM -1.85% | 833.33 nM -0.02% | 10000 nM -0.76%

CC(C)(C)NC[C@H](O)COc1nsnc1N1CCOCC1 [timolol]
inactive: 1 nM -1.77% | 8.33 nM 0.61% | 100 nM -1.85% | 833.33 nM 3.77% | 10000 nM 0.96%

NCCNC(=O)c1ccc(Cl)cn1 [lazabemide]
inactive: 1 nM 1.32% | 8.33 nM -0.18% | 100 nM -0.23% | 833.33 nM -0.24% | 10000 nM 3.29%

O=C(O)C1CN(Cc2ccc(-c3nc4cc(Cc5ccccc5F)ccc4s3)c(F)c2)C1
inactive: 1 nM 1.34% | 8.33 nM 1.1% | 100 nM 2.02% | 833.33 nM 0.03% | 10000 nM 1.58%

CN1CCC[C@@H](CC2c3ccccc3Sc3ccccc32)C1 (racemic) [metixene]
active: 10000 nM 42.2%
inactive: 1 nM -0.25% | 8.33 nM 1.09% | 100 nM 1.62% | 833.33 nM -0.01%

Cc1ccc(NCCCc2ccccc2)c(N)c1 [NFKB-activation-inhibitor-II]
inactive: 1 nM -0.97% | 8.33 nM -0.96% | 100 nM -1.32% | 833.33 nM -1.12% | 10000 nM 2.24%

Clc1cc(Cl)c(OCC#CI)cc1Cl [haloprogin]
inactive: 1 nM -0.57% | 8.33 nM -1.3% | 100 nM -0.9% | 833.33 nM 4.17%
active: 10000 nM 15.9%

O=C(Nc1ncc(SCCN2CCCC2)s1)[C@]1(c2ccc(S(=O)(=O)C3CC3)cc2)C[C@H]1C1CCCCC1
inactive: 1 nM 1.58% | 8.33 nM -0.96% | 100 nM -2.63% | 833.33 nM -2.76% | 10000 nM -5.6%

CCCN1CCO[C@@H]2c3cc(O)ccc3OC[C@H]21
inactive: 1 nM -1.91% | 8.33 nM -3.42% | 100 nM 2.39% | 833.33 nM -0.35% | 10000 nM -2.98%

O=C(O)/C=C/CO [trans-4-hydroxycrotonic-acid]
inactive: 1 nM 2.26% | 8.33 nM 3.93% | 100 nM 1.39% | 833.33 nM 5.18% | 10000 nM 4.35%

CCOc1cc2ncc(C#N)c(Nc3ccc(F)c(Cl)c3)c2cc1NC(=O)/C=C/CN(C)C [pelitinib]
inactive: 1 nM -2.05% | 8.33 nM -5.13% | 100 nM -7.91% | 833.33 nM -5.27% | 10000 nM 2.95%
